Numbering of substitutions follows the chain as printed.

Among the data in PMC8384837, “Expanding the binding specificity for RNA recognition by a PUF domain” are binding signal values, retold here.

Holding throughout (experiment): yeast three-hybrid, YBZ-1, SC-Leu-His + 0.5 mM 3-AT, 4 days
What all share (conditions): tags: N-Gal4 AD-HA kept; label: inside an RPR1-promoter hybrid RNA with tandem MS2 sites; ssRNA

In assay [1] the target is PUM1 PUF domain R5-NAV (Homo sapiens, UniProt Q14671 828-1176, C1007N;R1008A;Q1011V). Put shortly: (§1)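 The interaction score is the log change in how often each variant appears, from input to selection. Frequencies came from PCR-amplified, Illumina-sequenced repeat regions of Pumilio-1 PUF domain libraries grown in strain YBZ-1 (LexA–MS2 coat fusion, HIS3 reporter) alongside matching RNA elements. Input plates were SC-Leu and selection plates were SC-Leu-His + 0.5 mM 3-AT, each for four days, and the log2 calculation used a pseudocount of 1 where a variant was absent.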

Assay [2] has as its target PUM1 PUF domain R5-EGE (Homo sapiens, UniProt Q14671 828-1176, C1007E;R1008G;Q1011E). In outline: as §1
Assay [3] has as its target PUM1 PUF domain R5-QRS (Homo sapiens, UniProt Q14671 828-1176, C1007Q;Q1011S). Put shortly:
as §1

Assay [4] deals with PUM1 PUF domain R4-LFW (Homo sapiens, UniProt Q14671 828-1176, N971L;H972F;Q975W). In outline:
as §1

Assay [5] has as its target PUM1 PUF domain R4-SRW (Homo sapiens, UniProt Q14671 828-1176, N971S;H972R;Q975W). In outline:
as §1

For assay [6], the target named is PUM1 PUF domain R7-DHV (Homo sapiens, UniProt Q14671 828-1176, S1079D;N1080H;E1083V). Put shortly: as §1
Assay [7] deals with PUM1 PUF domain R7-KRT (Homo sapiens, UniProt Q14671 828-1176, S1079K;N1080R;E1083T). In outline:
as §1

In assay [8] the target is T1, PUM1 PUF domain R6-LWG (Homo sapiens, UniProt Q14671 828-1176, N1043L;Y1044W;Q1047G).
T1 sequence: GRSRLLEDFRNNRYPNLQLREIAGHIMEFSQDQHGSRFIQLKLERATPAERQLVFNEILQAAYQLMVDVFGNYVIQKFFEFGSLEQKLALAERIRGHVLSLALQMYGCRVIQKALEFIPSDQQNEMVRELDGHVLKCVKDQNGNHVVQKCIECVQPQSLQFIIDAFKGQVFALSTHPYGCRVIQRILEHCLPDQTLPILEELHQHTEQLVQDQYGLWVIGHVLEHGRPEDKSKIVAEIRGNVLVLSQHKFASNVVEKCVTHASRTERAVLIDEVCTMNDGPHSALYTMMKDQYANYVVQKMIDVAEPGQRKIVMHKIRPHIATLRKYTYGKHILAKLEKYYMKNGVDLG
In outline:
as §1

The target of assay [9] is T2, PUM1 PUF domain R6-QYS (Homo sapiens, UniProt Q14671 828-1176, N1043Q;Q1047S).
T2 sequence: T1 sequence with L216Q, W217Y, G220S
Put shortly: as §1

For assay [10], the target named is PUM1 PUF domain R4-SLS (Homo sapiens, UniProt Q14671 828-1176, N971S;H972L;Q975S). In outline: as §1
Assay [11] concerns the target PUM1 PUF domain R4-LGM (Homo sapiens, UniProt Q14671 828-1176, N971L;H972G;Q975M). Put shortly: as §1
Assay [12] has as its target T3, PUM1 PUF domain R6-WHG (Homo sapiens, UniProt Q14671 828-1176, N1043W;Y1044H;Q1047G).
T3 sequence: T1 sequence with L216W, W217H
In outline: as §1

Assay [13] deals with T4, PUM1 PUF domain R6-RHQ (Homo sapiens, UniProt Q14671 828-1176, N1043R;Y1044H).
T4 sequence: T1 sequence with L216R, W217H, G220Q
In outline: as §1

Assay [14] deals with PUM1 PUF domain R3-APV (Homo sapiens, UniProt Q14671 828-1176, C935A;R936P;Q939V). Put shortly: as §1
The target in assay [15] is PUM1 PUF domain R3-GHF (Homo sapiens, UniProt Q14671 828-1176, C935G;R936H;Q939F). Put shortly:
as §1

Assay [16] deals with PUM1 PUF domain R1-SWK (Homo sapiens, UniProt Q14671 828-1176, R864W;Q867K). Put shortly:
as §1

“GGCUAGAACUAGUGGAUCCCCCGGCGCCCGGCGGCUCGAGCCCGGGUAAGUGUGAAUAGUCUGCAUGCCGCCGGGCGCCAUGCCUGCAGGUCGACUCUAGAAAACAUG”: the binding signal in [1] was 1.26 log2 enrichment (interaction score); in assay [2], 2.78 log2 enrichment (interaction score); in assay [3], 3.7 log2 enrichment (interaction score).
On to “GGCUAGAACUAGUGGAUCCCCCGGCGCCCGGCGGCUCGAGCCCGGGUAAGUGUUAAUAGUCUGCAUGCCGCCGGGCGCCAUGCCUGCAGGUCGACUCUAGAAAACAUG”, for which the binding signal in assay [1] was 2.55 log2 enrichment (interaction score).
As to “GGCUAGAACUAGUGGAUCCCCCGGCGCCCGGCGGCUCGAGCCCGGGUAAGUGUAUAUAGUCUGCAUGCCGCCGGGCGCCAUGCCUGCAGGUCGACUCUAGAAAACAUG”, the binding signal in [4] is 3.89 log2 enrichment (interaction score); in [5], 0.88 log2 enrichment (interaction score).
On to “GGCUAGAACUAGUGGAUCCCCCGGCGCCCGGCGGCUCGAGCCCGGGUAAGUUUAAAUAGUCUGCAUGCCGCCGGGCGCCAUGCCUGCAGGUCGACUCUAGAAAACAUG”, for which the binding signal was 5.24 log2 enrichment (interaction score) in assay [6] and 4.19 log2 enrichment (interaction score) in assay [7].
With “GGCUAGAACUAGUGGAUCCCCCGGCGCCCGGCGGCUCGAGCCCGGGUAAGUGUAAAUAGUCUGCAUGCCGCCGGGCGCCAUGCCUGCAGGUCGACUCUAGAAAACAUG”, the binding signal in [8] is 6.16 log2 enrichment (interaction score); in [9], 3.68 log2 enrichment (interaction score); in [10], 2.39 log2 enrichment (interaction score); in [5] it was 3.2 log2 enrichment (interaction score); in [3], 1.57 log2 enrichment (interaction score); in assay [11], 3.11 log2 enrichment (interaction score). The binding signal in [12] is 3.76 log2 enrichment (interaction score); in [13] it was 5.04 log2 enrichment (interaction score); in assay [14] it was 3.39 log2 enrichment (interaction score).
On to “GGCUAGAACUAGUGGAUCCCCCGGCGCCCGGCGGCUCGAGCCCGGGUAAGUGUAAUUAGUCUGCAUGCCGCCGGGCGCCAUGCCUGCAGGUCGACUCUAGAAAACAUG”, for which the binding signal in assay [15] was 2.21 log2 enrichment (interaction score); in assay [14], 1.79 log2 enrichment (interaction score).
Consider “GGCUAGAACUAGUGGAUCCCCCGGCGCCCGGCGGCUCGAGCCCGGGUAAGUGUAAAUCGUCUGCAUGCCGCCGGGCGCCAUGCCUGCAGGUCGACUCUAGAAAACAUG”, for which the binding signal in [16] was 2.68 log2 enrichment (interaction score).
